From PubChem BioAssay (Tox21)
Values without a mark were called inactive. Results filed as inconclusive are left out. A call without a number means that no potency is given here. Activity calls are given as the source filed them. Unless noted, calls come from the whole dose curve; as a rule, active = well fitted curve in the direction sought with a large enough effect in the repeat runs; inconclusive = weak or mixed curves; inactive = no such curve, though single readings can be large; an effect the other way counts as inactive or inconclusive.

Columns and labels:
[1] = qHTS assay to identify small molecule agonists of the sonic hedgehog signaling (Shh) pathway (AID 1259368; calls by dose curve; note: series mostly up to about 92 µM; nearly all actives have a fitted effect of over 15% in size)
How it was run: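 NIH/3T3-derived 3T3Gli1-Luc cells carrying a stably integrated Gli1 response element–firefly luciferase reporter were plated, left 4 hr at 37 C, then given compounds in DMSO for 24 hr. Luminescence was read 30 min after adding luciferase reagent.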

[2] = qHTS assay to identify small molecule antagonists of the sonic hedgehog signaling (Shh) pathway (AID 1259369; calls by dose curve; note: nearly all actives have a fitted effect of over 45% in size; note: potency is the fitted concentration of half-maximal effect)
How it was run: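 NIH/3T3-derived 3T3Gli1-Luc cells with stably integrated Gli1-Luc reporter were preincubated 4hr at 37 C, then given compounds in DMSO plus Shh conditioned medium and incubated 24hr. Firefly luciferase luminescence read after 30min reagent at room temperature.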

[3] = qHTS assay to identify small molecule agonists of the androgen receptor (AR) signaling pathway in the presence of an antagonist - cell viability counter screen (AID 1259379); note: series mostly up to about 92 µM; nearly all actives have a fitted effect of over 25% in size
How it was run: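 MDA-kb2 human breast carcinoma cells (stable MMTV-luciferase, AR/GR responsive) were seeded 3,000 cells/well, pre-incubated 5 hr at 37C without CO2, then given 3.0uM nilutamide and compounds at 15 concentrations for 16 hr. Viability was read by CellTiter-Fluor fluorescence.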

[4] = target: Androgen receptor (Homo sapiens) (UniProt P10275); test: qHTS assay to identify small molecule agonists of the androgen receptor (AR) signaling pathway in the presence of an antagonist (AID 1259381; calls by dose curve; note: nearly all actives have a fitted effect of over 15% in size)
Androgen receptor (Homo sapiens), sequence (P10275 whole entry, looked up): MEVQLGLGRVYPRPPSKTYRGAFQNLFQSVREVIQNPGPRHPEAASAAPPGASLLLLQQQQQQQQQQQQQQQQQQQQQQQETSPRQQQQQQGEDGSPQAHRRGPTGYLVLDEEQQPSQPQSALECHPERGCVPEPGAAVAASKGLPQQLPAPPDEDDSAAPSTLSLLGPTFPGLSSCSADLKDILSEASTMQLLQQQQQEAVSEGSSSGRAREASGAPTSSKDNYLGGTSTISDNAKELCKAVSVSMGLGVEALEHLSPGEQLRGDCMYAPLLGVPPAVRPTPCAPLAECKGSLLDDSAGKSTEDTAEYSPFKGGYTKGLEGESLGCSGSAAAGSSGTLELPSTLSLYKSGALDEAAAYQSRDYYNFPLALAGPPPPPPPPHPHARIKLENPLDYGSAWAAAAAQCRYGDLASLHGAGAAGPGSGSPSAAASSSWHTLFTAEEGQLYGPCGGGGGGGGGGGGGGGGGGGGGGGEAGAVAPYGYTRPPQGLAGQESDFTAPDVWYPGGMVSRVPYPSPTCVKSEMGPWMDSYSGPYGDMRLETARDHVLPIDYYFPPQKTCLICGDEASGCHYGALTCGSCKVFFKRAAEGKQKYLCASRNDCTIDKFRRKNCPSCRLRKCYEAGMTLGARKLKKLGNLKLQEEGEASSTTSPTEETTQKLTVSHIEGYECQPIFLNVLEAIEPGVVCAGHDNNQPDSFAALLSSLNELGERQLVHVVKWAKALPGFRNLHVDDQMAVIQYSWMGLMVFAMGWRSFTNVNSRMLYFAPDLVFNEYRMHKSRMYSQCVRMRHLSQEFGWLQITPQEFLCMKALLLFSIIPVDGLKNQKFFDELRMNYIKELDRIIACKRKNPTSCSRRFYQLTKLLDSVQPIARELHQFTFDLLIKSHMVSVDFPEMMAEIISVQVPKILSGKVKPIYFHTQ
How it was run: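 MDA-kb2 human breast carcinoma cells carrying an MMTV-luciferase reporter (AR- and GR-responsive) were treated with compounds at 15 concentrations plus 3.0uM final nilutamide for 16hr at 37C without CO2; luminescence was read after ONE-Glo addition.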

[5] = target: Estrogen receptor (Homo sapiens) (UniProt P03372); test: qHTS assay to identify small molecule agonists of the estrogen receptor alpha (ER-alpha) signaling pathway in the presence of an antagonist (AID 1259383; calls by dose curve; note: top concentration of the series differs between compounds; nearly all actives have a fitted effect of over 15% in size)
Estrogen receptor (Homo sapiens), sequence (P03372 whole entry, looked up): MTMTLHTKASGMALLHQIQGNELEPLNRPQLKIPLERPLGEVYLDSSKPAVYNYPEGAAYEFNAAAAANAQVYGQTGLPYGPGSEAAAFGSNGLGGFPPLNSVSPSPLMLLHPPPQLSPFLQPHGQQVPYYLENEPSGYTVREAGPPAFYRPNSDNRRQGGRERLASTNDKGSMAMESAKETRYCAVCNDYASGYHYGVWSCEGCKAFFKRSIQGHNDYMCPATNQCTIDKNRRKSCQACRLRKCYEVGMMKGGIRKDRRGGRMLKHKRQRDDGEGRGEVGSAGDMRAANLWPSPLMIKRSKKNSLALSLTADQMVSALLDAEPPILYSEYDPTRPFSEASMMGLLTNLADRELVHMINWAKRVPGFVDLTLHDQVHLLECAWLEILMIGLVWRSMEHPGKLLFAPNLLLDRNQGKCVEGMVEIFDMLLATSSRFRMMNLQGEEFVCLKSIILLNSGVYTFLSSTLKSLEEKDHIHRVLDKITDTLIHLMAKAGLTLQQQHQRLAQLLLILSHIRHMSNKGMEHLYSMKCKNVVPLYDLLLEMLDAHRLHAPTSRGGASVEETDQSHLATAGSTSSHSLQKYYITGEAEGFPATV
How it was run: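 VM7Luc4E2 cells (endogenous full-length ER-alpha, 4×ERE-luciferase) were precultured 5 days in phenol red-free medium with 10% charcoal-stripped FBS, given 10.0nM ICI-182,780 (final), then treated with compounds at 15 concentrations for 22hr at 37C; luminescence read with ONE-Glo.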

[6] = qHTS assay to identify small molecule agonists or antagonists of the thyroid stimulating hormone receptor (TSHR) signaling pathway - wild type cell line counter screen (AID 1259384; calls by dose curve)
How it was run: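 Wild-type HEK293 cells were plated 18 h at 37 C/5% CO2, pin-dosed with compound plus Ro20-1724 medium, held 30 min at room temperature, then given cAMP-d2 and anti-cAMP-cryptate; fluorescence was read after 1 h. Fifteen concentrations, triplicate.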

[7] = target: Thyrotropin receptor (Homo sapiens) (UniProt P16473); test: qHTS assay to identify small molecule antagonists of the thyroid stimulating hormone receptor (TSHR) signaling pathway (AID 1259385; calls by dose curve; note: nearly all actives have a fitted effect of over 20% in size; note: potency is the fitted concentration of half-maximal effect)
Thyrotropin receptor (Homo sapiens), sequence (P16473 whole entry, looked up): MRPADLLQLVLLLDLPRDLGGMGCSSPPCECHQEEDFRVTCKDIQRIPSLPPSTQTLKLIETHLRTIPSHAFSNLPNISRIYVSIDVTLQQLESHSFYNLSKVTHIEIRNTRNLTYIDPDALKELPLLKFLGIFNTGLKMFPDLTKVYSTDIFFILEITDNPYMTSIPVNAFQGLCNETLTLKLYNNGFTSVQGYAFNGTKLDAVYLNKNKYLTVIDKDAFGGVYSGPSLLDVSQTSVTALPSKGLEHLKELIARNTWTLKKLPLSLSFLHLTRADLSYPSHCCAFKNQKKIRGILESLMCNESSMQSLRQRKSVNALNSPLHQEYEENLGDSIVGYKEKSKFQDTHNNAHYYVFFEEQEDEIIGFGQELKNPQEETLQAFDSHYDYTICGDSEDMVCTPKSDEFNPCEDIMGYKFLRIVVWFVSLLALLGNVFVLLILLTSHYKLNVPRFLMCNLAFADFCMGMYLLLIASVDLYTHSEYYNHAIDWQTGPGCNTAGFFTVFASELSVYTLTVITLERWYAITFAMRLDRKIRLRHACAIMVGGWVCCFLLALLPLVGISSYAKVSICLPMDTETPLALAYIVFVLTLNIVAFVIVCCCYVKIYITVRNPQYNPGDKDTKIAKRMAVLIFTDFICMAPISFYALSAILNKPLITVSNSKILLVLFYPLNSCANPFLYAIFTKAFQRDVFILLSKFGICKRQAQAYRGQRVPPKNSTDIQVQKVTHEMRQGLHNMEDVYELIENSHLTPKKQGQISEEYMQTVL
How it was run: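 TSHR-HEK293 cells were plated and held 18 h at 37C/5% CO2, then given compound plus Ro20-1724 and stimulated with TSH at 1.5 ng/mL final. After 30 min at room temperature, cAMP was detected with cAMP-d2/anti-cAMP-cryptate (1 h) by fluorescence.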

[8] = qHTS assay to identify small molecule agonists of the estrogen receptor alpha (ER-alpha) signaling pathway in the presence of an antagonist - cell viability counter screen (AID 1259386);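 note: series mostly up to about 92 µM; cells exposed to compounds for 22 h at 37 °C before the viability read; nearly all actives have a fitted effect of over 30% in size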
How it was run: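 VM7Luc4E2 cells (endogenous full-length ER-alpha, 4×ERE-luciferase) were held 5 days in phenol red-free medium with 10% charcoal-stripped FBS, plated, then given 10.0nM ICI-182,780 and compounds at 15 concentrations for 22hr at 37C; viability read by CellTiter-Fluor fluorescence.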

[9] = target: Progesterone receptor (Homo sapiens) (UniProt P06401); test: qHTS assay to identify small molecule agonists of the progesterone receptor (PR) signaling pathway (AID 1346784; calls by dose curve; note: nearly all actives have a fitted effect of over 30% in size)
Progesterone receptor (Homo sapiens), sequence (P06401 whole entry, looked up): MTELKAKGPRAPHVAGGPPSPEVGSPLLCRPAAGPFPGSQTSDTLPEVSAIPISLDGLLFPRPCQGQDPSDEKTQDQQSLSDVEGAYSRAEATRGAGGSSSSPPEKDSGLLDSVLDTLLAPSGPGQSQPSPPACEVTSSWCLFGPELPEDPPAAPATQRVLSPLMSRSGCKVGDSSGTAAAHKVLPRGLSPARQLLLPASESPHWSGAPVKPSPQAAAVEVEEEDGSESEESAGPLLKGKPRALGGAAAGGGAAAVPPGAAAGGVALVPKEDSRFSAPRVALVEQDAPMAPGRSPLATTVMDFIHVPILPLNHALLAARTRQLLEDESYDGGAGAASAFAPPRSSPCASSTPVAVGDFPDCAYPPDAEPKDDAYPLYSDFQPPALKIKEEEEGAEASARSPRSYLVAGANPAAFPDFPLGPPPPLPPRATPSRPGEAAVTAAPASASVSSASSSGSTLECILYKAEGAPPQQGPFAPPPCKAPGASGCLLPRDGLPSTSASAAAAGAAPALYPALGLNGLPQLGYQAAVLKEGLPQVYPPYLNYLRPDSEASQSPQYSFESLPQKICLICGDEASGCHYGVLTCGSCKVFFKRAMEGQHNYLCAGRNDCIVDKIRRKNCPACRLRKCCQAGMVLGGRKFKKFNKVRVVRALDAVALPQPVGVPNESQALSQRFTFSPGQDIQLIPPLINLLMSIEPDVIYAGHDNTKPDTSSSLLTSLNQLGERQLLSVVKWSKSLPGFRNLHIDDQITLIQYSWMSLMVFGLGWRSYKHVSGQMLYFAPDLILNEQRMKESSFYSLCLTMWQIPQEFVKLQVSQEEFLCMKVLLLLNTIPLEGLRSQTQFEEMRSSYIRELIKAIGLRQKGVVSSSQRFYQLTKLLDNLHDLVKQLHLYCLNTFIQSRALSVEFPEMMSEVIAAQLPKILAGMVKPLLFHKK
How it was run: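 PR-UAS-bla HEK 293T cells carrying a UAS-driven beta-lactamase reporter were seeded in medium with 2% charcoal-stripped FBS, preincubated 6 hr at 37C, then exposed to compounds in DMSO for 16 hr; agonism was read by LiveBLAzer B/G FRET fluorescence.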

[10] = qHTS assay to identify small molecule antagonists of the TGF-beta/Smad signaling pathway - cell viability counter screen (AID 1346824); note: nearly all actives have a fitted effect of over 50% in size
How it was run: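 SBE-bla HEK 293T cells were plated overnight at 37 C, then given compounds in DMSO plus TGF-beta1 (added as 0.25 ng/mL solution) for 5 hr. After the bla read, CellTiter-Glo was added to the same wells and luminescence read after 30 min at room temperature.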

[11] = qHTS assay to identify small molecule agonists of the TGF-beta/Smad signaling pathway - cell viability counter screen (AID 1346829); note: top concentration of the series differs between compounds; nearly all actives have a fitted effect of over 45% in size
How it was run: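 SBE-bla HEK 293T cells plated overnight, compound exposure 5 hr at 37 C. Viability read in the same wells by CellTiter-Glo luminescence after 30 min at room temperature, following the beta-lactamase read.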

[12] = qHTS assay to identify small molecule agonists of the TGF-beta/Smad signaling pathway (AID 1346859; active = well fitted activation curve with a large enough effect in the signal ratio in the repeat runs, not every such curve was filed as active; the % refers to the signal ratio; note: series mostly up to about 77 µM)
How it was run: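 HEK 293T cells stably carrying a beta-lactamase reporter driven by the Smad binding element were seeded overnight, exposed to DMSO-dissolved compounds for 5 hr at 37 C, 5% CO2, then loaded with FRET substrate for 2 hr at room temperature.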

[13] = qHTS assay to identify small molecule agonists of the estrogen receptor beta (ER-beta) signaling pathway - cell viability counter screen (AID 1259380); note: nearly all actives have a fitted effect of over 30% in size; note: potency is the fitted concentration of half-maximal effect
How it was run: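 ER-beta-UAS-bla HEK293T cells in medium with 2% charcoal-stripped FBS were preincubated 6 hr at 37C, dosed with compound in DMSO for 16 hr, then after the bla read, CellTiter-Glo was added for 30 min at room temperature; luminescence recorded.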

[14] = qHTS assay to identify small molecule antagonists of the estrogen receptor beta (ER-beta) signaling pathway - cell viability counter screen (AID 1259382); note: nearly all actives have a fitted effect of over 55% in size; note: potency is the fitted concentration of half-maximal effect
How it was run: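 ER-beta-UAS-bla HEK293T cells (2,000/well, 2% charcoal-stripped FBS) were pre-incubated 6 hr at 37C, then given compound plus 1nM final 17-beta-estradiol for 16 hr. Viability was read in the same wells by CellTiter-Glo luminescence after 30 min at room temperature.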

[15] = qHTS assay to identify small molecule antagonists of the progesterone receptor (PR) signaling pathway - cell viability counter screen (AID 1346798); note: nearly all actives have a fitted effect of over 50% in size; note: potency is the fitted concentration of half-maximal effect
How it was run: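 PR-UAS-bla HEK293T cells in medium with 2% charcoal-stripped FBS were treated with compounds plus R5020 for 16 hr at 37C. Cell viability was then read by CellTiter-Glo luminescence after 30 min at room temperature in the same wells.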

[16] = target: Thyrotropin-releasing hormone receptor (Homo sapiens) (UniProt P34981); test: qHTS assay to identify small molecule antagonists of the thyrotropin-releasing hormone receptor (TRHR) signaling pathway (AID 1346877; active = well fitted inhibition curve with a large enough effect in the repeat runs, not every such curve was filed as active; note: series mostly up to about 51 µM)
Thyrotropin-releasing hormone receptor (Homo sapiens), sequence (P34981 whole entry, looked up): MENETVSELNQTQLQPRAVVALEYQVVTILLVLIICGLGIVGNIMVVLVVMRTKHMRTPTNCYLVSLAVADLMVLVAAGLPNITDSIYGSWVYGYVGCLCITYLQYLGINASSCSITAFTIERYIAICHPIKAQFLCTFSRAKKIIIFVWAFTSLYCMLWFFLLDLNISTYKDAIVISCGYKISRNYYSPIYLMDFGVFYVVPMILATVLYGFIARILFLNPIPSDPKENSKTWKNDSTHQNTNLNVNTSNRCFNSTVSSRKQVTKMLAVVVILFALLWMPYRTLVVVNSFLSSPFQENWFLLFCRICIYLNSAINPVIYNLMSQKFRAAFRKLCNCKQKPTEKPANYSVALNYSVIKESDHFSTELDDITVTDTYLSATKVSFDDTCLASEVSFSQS
How it was run: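 TRHR-expressing HEK293 cells were seeded, cultured 18 h at 37 °C, then loaded with calcium dye for 2 h. Compounds were pre-incubated 5 min at room temperature before 1 nM TRH (final) was added, and kinetic fluorescence was recorded for 3 min.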

[17] = target: Progesterone receptor (Homo sapiens) (UniProt P06401); test: qHTS assay to identify small molecule antagonists of the progesterone receptor (PR) signaling pathway (AID 1346795; active = well fitted inhibition curve with a large enough effect in the signal ratio in the repeat runs, not every such curve was filed as active; the % refers to the signal ratio; note: potency is the fitted concentration of half-maximal effect)
How it was run: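 PR-UAS-bla HEK293T cells carrying a UAS-driven beta-lactamase reporter were plated in medium with 2% charcoal-stripped FBS and rested 6 hr at 37C. Compounds were added with 1 nM R5020 (final) for 16 hr, then FRET substrate loaded 2 hr at room temperature.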

[18] = qHTS assay to identify small molecule agonists of the progesterone receptor (PR) signaling pathway - cell viability counter screen (AID 1346799; calls by dose curve; note: nearly all actives have a fitted effect of over 45% in size)
How it was run: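 PR-UAS-bla HEK293T cells, 3,000 per well in medium with 2% charcoal-stripped FBS, were preincubated 6 hr at 37C, then exposed to compounds for 16 hr; viability was read as CellTiter-Glo luminescence after 30 min at room temperature.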

[19] = target: Estrogen receptor beta (Homo sapiens) (UniProt Q92731); test: qHTS assay to identify small molecule agonists of the estrogen receptor beta (ER-beta) signaling pathway (AID 1259377; active = well fitted activation curve with a large enough effect in the signal ratio in the repeat runs, not every such curve was filed as active; the % refers to the signal ratio)
Estrogen receptor beta (Homo sapiens), sequence (Q92731 whole entry, looked up): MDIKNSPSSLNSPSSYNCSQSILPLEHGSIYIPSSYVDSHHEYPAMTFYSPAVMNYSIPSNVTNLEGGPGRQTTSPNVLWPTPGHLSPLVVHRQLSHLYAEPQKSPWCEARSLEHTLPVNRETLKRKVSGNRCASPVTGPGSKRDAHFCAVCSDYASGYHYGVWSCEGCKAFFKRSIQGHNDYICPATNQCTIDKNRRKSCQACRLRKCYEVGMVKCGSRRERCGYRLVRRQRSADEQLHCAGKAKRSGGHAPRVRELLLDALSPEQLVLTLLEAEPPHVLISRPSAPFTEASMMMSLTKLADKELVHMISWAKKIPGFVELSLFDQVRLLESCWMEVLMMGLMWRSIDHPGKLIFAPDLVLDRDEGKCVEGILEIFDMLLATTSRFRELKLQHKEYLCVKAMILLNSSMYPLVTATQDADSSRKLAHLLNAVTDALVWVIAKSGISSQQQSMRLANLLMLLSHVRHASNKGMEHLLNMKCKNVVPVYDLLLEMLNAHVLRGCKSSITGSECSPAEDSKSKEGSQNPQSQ
How it was run: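 ER-beta-UAS-bla HEK293T (GripTite) cells carrying a UAS-driven beta-lactamase reporter, in medium with 2% charcoal-stripped FBS, were exposed to compounds for 16 hr at 37C; LiveBLAzer B/G FRET substrate was then added and fluorescence read after 2 hours at room temperature.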

| Compound | Potency [1] | Potency [2] | Potency [3] | Potency [4] | Potency [5] | outcome [6] | Potency [7] | Potency [8] | Potency [9] | outcome [10] | outcome [11] | outcome [12] | Potency [13] | Potency [14] | Potency [15] | outcome [16] | Potency [17] | Potency [18] | Potency [19] |
| --- | --- | --- | --- | --- | --- | --- | --- | --- | --- | --- | --- | --- | --- | --- | --- | --- | --- | --- | --- |
| O=C(O)c1c(O)c(-c2ccccc2)nc2ccccc12 | inactive | inactive | inactive | inactive | inactive | inactive | inactive | inactive | inactive | inactive | inactive | inactive |  |  |  |  |  |  |  |
| CN1CCN(CCCN2c3ccccc3Sc3ccc(S(=O)(=O)N(C)C)cc32)CC1 | inactive | 13.3 µM (active) | inactive |  |  | inactive | 29.8 µM (active) | inactive |  | inactive | inactive | inactive | 23.7 µM (active) | 23.7 µM (active) | 13.3 µM (active) | inactive |  |  |  |
| Nc1c(I)cc(I)c(C(=O)N(CCC(=O)O)c2ccccc2)c1I | inactive | inactive | inactive | inactive |  |  |  | inactive |  | inactive | inactive | inactive | inactive | inactive | inactive | inactive | inactive | inactive |  |
| CCCCC(CC)CNCC(CC)CCCC (stereo unspecified) | inactive | inactive | inactive |  |  | inactive | inactive | inactive | inactive | inactive | inactive | inactive | inactive | inactive | inactive | inactive | inactive | inactive |  |
| CC(C)CCCCCCOC(=O)CCCCC(=O)OCCCCCCC(C)C | inactive | inactive | inactive |  |  | inactive | inactive |  | inactive | inactive | inactive | inactive | inactive | inactive | inactive |  | inactive | inactive |  |
| N#C[C@@H]1C[C@@H]2C[C@@H]2N1C(=O)[C@@H](N)C12CC3CC(CC(O)(C3)C1)C2 | inactive | inactive | inactive |  |  | inactive | inactive |  | inactive | inactive | inactive | inactive | inactive | inactive | inactive |  | inactive | inactive |  |
| O=C(O)c1cccnc1C(=O)O | inactive | inactive | inactive |  | inactive | inactive | inactive |  | inactive | inactive | inactive | inactive | inactive | inactive | inactive |  | inactive | inactive |  |
| CC(COc1ccc(C(C)(C)C)cc1)OS(=O)OCCCl (stereo unspecified) | inactive | 1.94 µM (active) |  |  | inactive | inactive | inactive | inactive |  | inactive | inactive | inactive |  | inactive |  |  |  |  |  |
| C[C@@H]1C[C@H]2[C@@H]3CCC4=CC(=O)C=C[C@]4(C)[C@@]3(F)[C@@H](O)C[C@]2(C)[C@@]1(O)C(=O)CO | inactive | 0.492 µM (active) | inactive |  |  |  |  | inactive |  | inactive | inactive | inactive | inactive | inactive |  |  |  |  |  |
| CC1=NN(c2ccc(C(=O)O)cc2)C(=O)C1 | inactive | inactive | inactive |  |  |  |  | inactive | inactive | inactive | inactive | inactive | inactive | inactive | inactive | inactive | inactive | inactive |  |
| Nc1ccc(Cl)cc1[N+](=O)[O-] | inactive | inactive |  |  | inactive | inactive | inactive |  | inactive |  | inactive | inactive | inactive | inactive | inactive |  |  |  |  |
| COc1cc2ncnc(Nc3ccc(F)c(Cl)c3)c2cc1OCCCN1CCOCC1 | inactive | 15 µM (active) |  | inactive | inactive | inactive | inactive | inactive |  | inactive | inactive | inactive | 6.68 µM (active) |  |  | inactive | 21.1 µM (active) |  |  |
| CC(C)C(OC(=O)c1ccccc1)C(C)(C)COC(=O)c1ccccc1 (stereo unspecified) | inactive | inactive | inactive |  |  | inactive | inactive | inactive | inactive | inactive | inactive | inactive |  | inactive |  |  | 19.3 µM (active) |  |  |
| CCCCCCCCCCOS(=O)(=O)O | inactive | inactive | inactive |  | inactive | inactive | inactive | inactive |  | inactive | inactive | inactive |  | inactive |  |  | inactive |  |  |
| COC(=O)c1cc(Cl)ccc1NS(=O)(=O)C(F)(F)F | inactive |  | inactive | inactive |  | inactive | inactive | inactive | inactive | inactive | inactive | inactive | inactive | inactive | inactive | inactive | inactive | inactive | inactive |
